Screening data (PubChem)
Hits are enriched below; roughly 21% of the tested compounds scored in any of these assays.
DRD3 agonist = qHTS of D3 Dopamine Receptor Agonist: qHTS | D(3) dopamine receptor (Homo sapiens), P35462 | D3R DiscoveRx beta-arrestin cells, luminescence, 90 min | max activation, % | 410,000 compounds, 0.58% hits | AID 652048, 2013; in the data active means max activation above about 30%; further: 0% is about no effect
Target sequence (P35462 whole entry, looked up): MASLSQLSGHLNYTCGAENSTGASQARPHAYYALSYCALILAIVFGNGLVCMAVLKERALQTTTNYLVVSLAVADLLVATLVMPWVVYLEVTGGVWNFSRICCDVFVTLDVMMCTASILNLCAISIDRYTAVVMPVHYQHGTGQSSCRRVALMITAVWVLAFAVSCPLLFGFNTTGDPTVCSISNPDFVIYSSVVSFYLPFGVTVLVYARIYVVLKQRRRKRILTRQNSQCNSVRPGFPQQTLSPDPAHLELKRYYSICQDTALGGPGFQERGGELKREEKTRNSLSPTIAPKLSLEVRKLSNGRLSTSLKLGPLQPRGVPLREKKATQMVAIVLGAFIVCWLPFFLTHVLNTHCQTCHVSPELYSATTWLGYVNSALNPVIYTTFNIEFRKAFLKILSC
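Cells at 1500/well, incubated overnight, then treated with pinned compounds (dopamine as control) for 90 min at 37 degrees C. DiscoveRx reagent added for 30 - 60 minutes at room temperature; luminescence read.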
DT40 TDP1 CPT = qHTS for Inhibitors of human tyrosyl-DNA phosphodiesterase 1 (TDP1): qHTS in cells in presence of CPT; chicken DT40 Tdp1-/-;hTDP1 cells + 20 nM CPT, ATP luminescence, 48 h; Potency, µM (doses to about 46.2 µM), for the others: at the highest dose activity change, negative = growth inhibition, hits mostly inhibitors; 420,000 compounds, 12% hits; AID 686979, 2013; further: potency means the concentration at half of the fitted maximal effect; on the % scale 0 is the no-effect control and ±100 the full control effect; nearly all actives have a fitted effect of over 55% in size
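Cell growth measured by CellTiter-Glo luminescence after a minimum 48 h, 37 C compound exposure with 20 nM CPT in Tdp1-knockout DT40 cells stably expressing hTDP1, seeded 400/well; qHTS titration format.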
DRD3 antagonist = qHTS of D3 Dopamine Receptor Antagonist: qHTS | max response, negative = inhibition, % | D(3) dopamine receptor (Homo sapiens), P35462 | 360,000 compounds, 2.5% hits | D3R cells, DiscoveRx beta-arrestin luminescence, antagonist mode; active compounds read low; in the data active means max response below about -50%; inconclusive means no clear call, values can overlap the other calls; further: on the % scale 0 is the no-effect control and ±100 the full control effect
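Cells plated overnight at 1500 cells/well, then exposed to library compounds with dopamine controls for 90 minutes at 37 degrees C. DiscoveRx reagent added for 30–60 minutes at room temperature; luminescence read, quantitative HTS format.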
ClpP mod = qHTS Assay for Activators of ClpP; Potency, µM (doses to about 57.5 µM), without a hit: at the highest dose activity change, negative = active; purified B. subtilis ClpP, FRET peptide cleavage, 20 min; ATP-dependent Clp protease proteolytic subunit (Bacillus subtilis (strain 168)), P80244; 340,000 compounds, 1.9% hits; AID 651965, 2013; active means well fitted falling curve with a large enough effect; inconclusive means small, poorly fitted or top-dose-only effect; inactive means no such curve, though single readings can be large or run the other way; further: potency means the concentration at half of the fitted maximal effect; the source files actives as falling curves though it sought activators and does not explain the sign; nearly all actives have a fitted effect of over 65% in size
Target sequence (P80244 whole entry, looked up): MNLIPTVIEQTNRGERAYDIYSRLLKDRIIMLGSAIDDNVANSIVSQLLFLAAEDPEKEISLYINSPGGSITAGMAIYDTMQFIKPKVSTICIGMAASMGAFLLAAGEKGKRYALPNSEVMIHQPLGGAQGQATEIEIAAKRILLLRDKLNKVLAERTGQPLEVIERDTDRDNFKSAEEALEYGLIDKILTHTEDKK
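Buffer: 100 mM Tris/HCl pH8, 100 mM KCl, 0.05% low protease BSA, 2.5% glycerol, 0.01% Tween-20. ClpP 10 microg/mL final; 20 min RT; delta FRET normalized to ADEP and DMSO controls.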
IL1B secr inh = qHTS for Inhibitors of Inflammasome Signaling: IL-1-beta AlphaLISA Primary Screen; THP-1 LPS/ATP IL-1B secretion, AlphaLISA, 16 h; active compounds read low; AID 743279, 2014; activity change, % at 57.5 µM; 360,000 compounds, 4.7% hits; in the data active means activity change below about -50%; inconclusive means mostly about -30% to -49%; further: on the % scale 0 is the no-effect control and ±100 the full control effect
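THP-1 cells pretreated 1 hr with compounds (up to 57.5 uM final), then stimulated with LPS (250 ng/mL final) plus ATP (1.25 mM final); secreted IL-1B measured by AlphaLISA after 16 hr, decreased signal indicating inhibition.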
TDP1 cell noCPT = qHTS for Inhibitors of human tyrosyl-DNA phosphodiesterase 1 (TDP1): qHTS in cells in absence of CPT; DT40 Tdp1-/- hTDP1 cells, no CPT, ATP luminescence, 48 h; Potency, µM (top dose mostly 46.2 µM), inactives show at the highest dose activity change, negative = growth inhibition, actives largely listed as inhibitors; 420,000 compounds, 15% hits; AID 686978, 2013; further: potency means the concentration at half of the fitted maximal effect; on the % scale 0 is the no-effect control and ±100 the full control effect; nearly all actives have a fitted effect of over 55% in size
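Cells were dispensed at 400 per well, compounds added by pin tool, plates incubated ≥48 hr at 37 °C, then CellTiter-Glo added for 30 min at room temperature before luminescence reading. Line: DT40 Tdp1-/- complemented with hTDP1; camptothecin omitted.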
* marks the source's active call; other numbers are inactive results; ? = inconclusive; . = not tested or not shown; [ ] = remark or other dose. Unless noted, the call rests on the fitted dose curve; in most records, active means well fitted inhibition curve with a large enough effect; inconclusive means small, poorly fitted or top-dose-only effect; inactive means flat fitted curve, though single readings scatter.

SMILES	DRD3 agonist	DT40 TDP1 CPT	DRD3 antagonist	ClpP mod	IL1B secr inh	TDP1 cell noCPT
Cc1cc(/C=C2/SC(=S)N(c3cccc(C(F)(F)F)c3)C2=O)c(C)n1-c1cccnc1	-4	0.73µM*	0	1%	?	0.73µM*
CCCCc1nn2c(=O)cc(COC(=O)c3ccc(NC(=O)CCc4ccccc4)cc3)nc2s1	-5	-8%	.	-13%	.	-1%
CC(=O)Nc1nc(C)c(Oc2ccc(Cl)cc2)c(=O)[nH]1	-13	0%	6	.	-12	2%
CN(Cc1ccccc1)CC(O)COc1ccc(CNCc2ccc(Cl)s2)cc1 (centres undefined)	-2	?	?	.	-80*	16µM*
COc1ccccc1NC(=O)C1CCN(S(=O)(=O)c2cccc3nonc23)CC1	-12	-6%	-6	.	15	-29%
O=c1cc(N2CCCCC2)c(-c2ccccc2)nn1Cc1ccccc1	-1	?	-17	.	-99*	?
COc1ccc(S(=O)(=O)Nc2ccc3c(c2)C(=O)N([C@H](C)CO)C[C@H](C)[C@@H](CN(C)S(=O)(=O)c2c(C)noc2C)O3)cc1	15	-1%	4	0%	-6	-20%
Cc1cccc(C2c3[nH]c4ccccc4c3CCN2C(=O)c2ocnc2C)n1 (centres undefined)	2	5%	-14	.	8	?
O=C(CCCCn1c(=O)[nH]c2ccccc2c1=O)N1CCN(c2cccc(C(F)(F)F)c2)CC1	8	16µM*	5	-6%	-27	?
O=C(NC(=S)Nc1ccc(F)c(Cl)c1)C1CC1	10	-3%	-8	-1%	22	-1%
O=C(c1cccc(Cl)c1)N1CCN(c2ccccn2)CC1	2	-25%	8	3%	0	-26%
O=C(COCc1cc(-c2ccc3c(c2)OCO3)on1)Nc1cc(C(F)(F)F)ccc1Cl	4	?	.	-16%	.	?
Cc1cc([N+](=O)[O-])ccc1NC(=O)CSc1nncn1-c1cccnc1	6	-4%	-1	.	-4	-23%
CC(=O)Nc1ccccc1OCc1cc(=O)n2c3c(sc2n1)CCCC3	60*	0%	.	0%	.	-15%
CC(=O)c1ccc(Nc2nc(C(N)CCc3ccccc3)cs2)cc1 (centres undefined)	-1	?	9	-9%	?	16µM*
CCOc1ccc(C(C(=O)NCC2CCCO2)N(C(=O)c2snc(C(N)=O)c2N)c2ccc(F)cc2)cc1 (centres undefined)	0	18µM*	0	1%	?	?
Cc1nc(NCc2c(F)cccc2F)sc1-c1ccn(CCN2CCOCC2)n1	.	10%	.	.	.	-8%
CC(=O)c1ccc(NC(=O)Nc2cccc(Cl)c2)cc1	-6	21µM*	-11	0%	-96*	?
COc1ccccc1-c1ncn(Cc2cccc(-c3ccccc3)c2)c1-c1ccco1	-14	26µM*	?	-22%	?	16µM*
CC(C)(C)c1ccc(-c2csc(NC(=O)CN3C(=O)NC4(CCCCC4)C3=O)n2)cc1	8	10µM*	-18	-2%	-16	9.2µM*
CC1(C(=O)NS(=O)(=O)c2ccc(Cl)cc2)CCN1C(=O)Cc1ccc(Cl)cc1Cl (centres undefined)	-9	-1%	-20	1%	-26	-4%
COc1ccc(NS(=O)(=O)c2cc(-c3onc(C)c3C)ccc2C)c(OC)c1	-15	?	.	0%	.	?
Clc1ccc(-c2c[n+](Cc3ccc(Cl)cc3Cl)c3n2CCCCC3)cc1	-6	1.2µM*	4	2%	-81*	1.2µM*
CCc1ccc(CNCc2c(C(=O)O)n(Cc3cccc(F)c3)c3cc(OC)ccc23)cc1	-14	23µM*	.	-22%	.	21µM*
CC(=O)c1ccc(Nc2ncnc3ccc(Br)cc23)cc1	8	-22%	12	-13%	-3	?
SMILES	DRD3 agonist	DT40 TDP1 CPT	DRD3 antagonist	ClpP mod	IL1B secr inh	TDP1 cell noCPT
CCOc1ncccc1C(=O)N1CCN(S(=O)(=O)c2ccc3ccccc3c2)CC1	-3	23µM*	7	-1%	-3	?
Cc1cccc(OCCCCn2c(C3CC(=O)N(c4ccccc4Cl)C3)nc3ccccc32)c1 (centres undefined)	2	3.7µM*	.	-9%	.	?
COc1ccc(NC(=O)N(Cc2cccnc2)Cc2ccccc2Cl)c(OC)c1	-4	18µM*	0	-1%	-25	?
CCN1CCN(C(c2cccnc2)c2c(NC(=O)c3ccco3)sc(C)c2C)CC1 (centres undefined)	3	16µM*	0	-2%	?	23µM*
COc1ccc(CNC(=O)CCc2c(C)c3cc4c(C)coc4cc3oc2=O)cc1	-13	?	.	-1%	.	15µM*
COCCCNC(=O)C[C@H]1C[C@H](C(=O)N(C(C)C)C(C)C)[C@@]2(C)c3[nH]c4cc(CCC(=O)N(C)C)ccc4c3CCN2C1=O	-24	0%	20	-3%	31	1%
Cc1cnc(SCC2CCCO2)nc1C1CCCN(Cc2nc(-c3ccccc3)cs2)C1 (centres undefined)	.	-1%[9.04 µM]	.	.	.	?
Cc1ccc2c(c1)nnn2C1CCN(CC(=O)N2CCN(c3ccc(F)cc3)CC2)CC1	-7	16µM*	-9	-6%	-5	26µM*
Cc1nn(Cc2c(Cl)cccc2Cl)c(Cl)c1/C=C/C(=O)OCC(=O)NCC(F)(F)F	0	?	0	-2%	19	?
O=C1C=C(c2cccc(OCc3ccccc3)c2)C[C@@H](c2ccc3c(c2)OCO3)C1	35*	-29%	-11	-1%	-25	-20%
CCOc1cccc(-c2nnc3sc(COc4ccc(C)cc4)nn23)c1	1	-9%	37	?	23	-24%
CC(=O)NC(NC(=S)N1CCCCCC1)C(Cl)(Cl)Cl (centres undefined)	-3	3%	0	.	46	-8%
CCOC(=O)C1CCN(c2ncnc3c2c(-c2ccccc2)cn3-c2ccc(Cl)cc2)CC1	5	-9%	.	-4%	.	?
N#C/C(=C\c1ccc(O)cc1)C(=O)NCc1ccccc1	-2	?	-9	-2%	-63*	-4%
COc1cc(OC)cc(OC2(C)CCN(Cc3ccc(OC(C)C)cc3)C2)c1 (centres undefined)	-10	26µM*	-3	-2%	13	23µM*
CCc1ccc2c(c1)c(=O)c(S(=O)(=O)c1ccc(Cl)cc1)cn2CC	3	?	.	-11%	.	?
Clc1ccccc1OCc1nn2c(-c3ccncc3)nnc2s1	1	-30%	8	0%	-19	?
CC(C)(C)OC(=O)N1CCC[C@H]1c1nnc(SCc2ccccc2Cl)o1	3	?	20	-2%	0	?
Clc1cccc(CNCCCSc2nnnn2-c2ccccc2)c1	-20	?	.	1%	.	?
